Measurements reported in PubChem BioAssay AID624330 (Southern Research Specialized Biocontainment Screening …, 2012).
Several values for one entry are separate records, joined by “and”; a condition that tells them apart may be missing. Equal values may be shown once. Hit rate of the full screen: of about 340,000 compounds, about 2,100 (0.62%) were called active.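 How the source made its calls: active means first-screen hits whose inhibition reached a set limit at any dose in the follow-up dose series; inconclusive means inhibition above the set first-screen limit but never retested; inactive means the rest.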 A selection follows. Results with a measured potency or affinity are listed apart.

molecular target: Rac GTPase-activating protein 1 (Homo sapiens) (UniProt Q9H0H5); experiment: blockers of MgcRacGAP-driven Rac1 GTP hydrolysis – biochemical, ADP Hunter fluorescence, primary and confirmatory, confirmation (AID 624330); conditions: MgcRacGAP-stimulated Rac1 GTP hydrolysis, at 30 µM, hits give high values, GST-tagged Rac1 F28L mutant substrate;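 further: fluorescence reports GDP produced by GAP-driven GTP hydrolysis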
Sequence (Q9H0H5 whole entry, looked up): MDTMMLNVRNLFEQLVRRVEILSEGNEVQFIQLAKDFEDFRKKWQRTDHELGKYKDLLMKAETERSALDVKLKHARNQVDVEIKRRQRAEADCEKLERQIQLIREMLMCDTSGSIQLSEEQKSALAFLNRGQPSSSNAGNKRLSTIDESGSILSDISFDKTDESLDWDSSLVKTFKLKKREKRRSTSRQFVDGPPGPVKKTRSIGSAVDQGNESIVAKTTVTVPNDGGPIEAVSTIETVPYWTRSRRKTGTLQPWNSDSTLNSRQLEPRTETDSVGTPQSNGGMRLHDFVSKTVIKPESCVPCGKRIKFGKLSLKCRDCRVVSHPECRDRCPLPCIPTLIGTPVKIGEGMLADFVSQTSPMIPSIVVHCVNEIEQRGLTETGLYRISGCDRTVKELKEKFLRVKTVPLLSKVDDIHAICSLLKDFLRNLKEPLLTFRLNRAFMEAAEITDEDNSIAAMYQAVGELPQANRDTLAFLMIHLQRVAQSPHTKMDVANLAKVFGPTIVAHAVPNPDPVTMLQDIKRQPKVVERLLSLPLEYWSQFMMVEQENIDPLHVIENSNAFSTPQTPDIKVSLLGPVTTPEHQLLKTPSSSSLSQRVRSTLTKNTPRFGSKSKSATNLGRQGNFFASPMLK

inhibition, inactive:
CCCSCCCNC(=O)c1ccc(C)c(NC(=O)C2=C(C)OCCS2)c1 6.84%
CCC(=O)N1C(=O)CCN(C(C)=O)c2ccccc21 11.8%
COc1cccc(NC(=O)CN(C)C(=O)C(CCSC)NC(=O)c2ccco2)c1 (stereo unspecified) 1.87%
Cc1nn(C)c(=S)[nH]c1=S -2.65%
O=C(NCc1nc2ccccc2[nH]1)c1cccc(S(=O)(=O)N2CCCCC2)c1 1.53%
Cc1c(C(=O)N/N=C/c2cccnc2)sc(N)c1C#N 6.19%
COc1cc(/C=N/NC(=O)c2sc(N)c(C#N)c2C)cc(Br)c1O 11.7%
COc1ccc(C(=O)NC2=Nc3ccccc3N=C(C)C2c2ccccc2)cc1 (stereo unspecified) 0.78%
Nc1cc(N)nc(SCC(=O)N2CCN(S(=O)(=O)c3ccccc3)CC2)n1 7.76%
c1ccc2c(c1)Nc1cc3ccccc3cc1O2 -1.21%
COc1ccc(/C=N/NC(=O)C(C)n2nnc3ccccc32)cc1OC (stereo unspecified) 8.77%
CCOc1cc(/C=N\NC(=O)Cn2nnc3ccccc32)ccc1O 28.1%
COc1ccc(/C=N/NC(=O)CCn2nnc3ccccc32)cc1 15.9%
COc1cccc(/C=N/NC(=O)CCn2nnc3ccccc32)c1 1.99%
COc1ccc(/C=N/NC(=O)Cn2nnc3ccccc32)cc1OC 3.04%
COc1cccc(/C=N/NC(=O)C(C)n2nnc3ccccc32)c1 (stereo unspecified) 9.47%
Cc1cccc(C(C)n2nnc3ccccc32)c1O (stereo unspecified) 6.53%
COc1ccc(C(O)c2nc3ccccc3n2C)cc1OC (stereo unspecified) 3.18%
O=C(c1ccnc(Cl)c1)N1CCCC(Nc2ccc(F)cc2)C1 (stereo unspecified) 6.71%
CCc1nnc(NC(=O)CSc2nnc(C3CC3)n2C)s1 3.03%
Cc1ccc(OC/C(O)=C(\C#N)c2nc3ccccc3s2)cc1 0.24%
CN(C1CCS(=O)(=O)C1)S(=O)(=O)c1ccc(N2CCCC2=O)cc1 (stereo unspecified) 14.4%
COc1ccc(CCNC(=O)C(=O)NCC2CCCN2S(=O)(=O)c2ccccc2)cc1OC (stereo unspecified) 1.68%
CC(NC(=O)Nc1ccc([N+](=O)[O-])cc1)C(c1cccs1)N1CCCC1 (stereo unspecified) 8.33%
COc1ccc(/C=N/NC(=O)CCn2c3ccccc3c3ccccc32)cc1OC -2.76%
COc1ccc(/C=N/NC(=O)CCn2c3ccccc3c3ccccc32)cc1O 11.7%
COc1ccc(CCc2ccc3cc(OC)ccc3n2)cc1 1.87%
O=C(O)c1ccccc1C(=O)N(Cc1ccccc1)Cc1ccccc1 4%
CC(C)[C@H](N)c1cn([C@@H](CO)C(=O)N2CCNCC2)nn1 6.71%
CCCc1c(C(=O)N/N=C/c2ccc3c(c2)OCO3)nnn1-c1nonc1N 3.5%
CC(C#N)(NC(=O)CN1CCN(S(=O)(=O)c2cccc(F)c2)CC1)C1CC1 (stereo unspecified) 23.8%
COc1ccc(CCC(=O)N2CCN(S(=O)(=O)c3ccc(OC)c([N+](=O)[O-])c3)CC2)cc1 14.3%
Cc1nc2ncnn2c(C)c1CCC(=O)NCCc1ccccc1 3.16%
Cc1ccc([N+](=O)[O-])c2c1C(N1CCCC1)C(C)(C)O2 (stereo unspecified) 5.51%
N#Cc1ccccc1NC(=O)CN1CCN(Cc2ccccc2)CC1 -4.52%
COC(=O)c1ccc(C)c(-n2c(C)cc(C=O)c2C)c1 2.91%
COC(=O)N1CCN(c2ccc(Cl)c(Cl)c2)CC1 6.48%
CCOC(=O)N1CCN(c2ccc(Cl)c(Cl)c2)CC1 -6.41%
Clc1cccc(N2CCN(CCCN3CCN(c4ccccc4)CC3)CC2)c1 7.52%
NC(=O)CN1CCN(c2cccc(Cl)c2)CC1 6.34%
COc1ccc(NC(=O)c2ccc3ccccc3n2)cc1S(=O)(=O)N1CCCCC1 3.75%
O=C(O)C(O)Cc1c[nH]c2ccccc12 (stereo unspecified) 5.43%
Cc1ccc(S(=O)(=O)Nc2ccccc2N=Cc2ccc([N+](=O)[O-])cc2[N+](=O)[O-])cc1 4.67%
COc1ccc2nc(NC(=O)CN3CCN(C)CC3)sc2c1 14.5%
CCOc1ccc2nc(NC(=O)CN3CCN(CC)CC3)sc2c1 5.24%
CCCN1CCN(CC(=O)Nc2nc3ccccc3s2)CC1 12.4%
CCOC(=O)N1CCN(CC(=O)Nc2nc3ccccc3s2)CC1 -4.03%
O=C(CN1CCN(c2ccccn2)CC1)Nc1nc2ccccc2s1 12.2%
O=C(CN1CCN(Cc2ccccc2)CC1)Nc1nc2ccccc2s1 14%
Cc1[nH]nc(N=CC2=C(O)CC(c3ccco3)CC2=O)c1-c1ccccc1 (stereo unspecified) -2.48% and -0.93%
CNC(=O)c1cc(C(=O)c2ccc(F)cc2Cl)c[nH]1 4.17%
CC1CCCCC1NC(=O)C1CC=CCC1C(=O)O (stereo unspecified) -1.3%
CCC1=C(OC(=O)N(CC)CC)N2C(=O)OC(=NCC(=O)OC)[C@]2(Cc2ccccc2)[C@H]2C1=CC[C@H]1C(=O)N(C)C(=O)[C@H]12 0.87%
O=C(NC(=S)N1CCN(c2ccc([N+](=O)[O-])cc2)CC1)c1ccco1 13.1%
O=C(CN1CCN(c2ccc(F)cc2)CC1)Nc1ccccc1C(=O)NCCc1ccccc1 9.18%
O=C(NC(=S)N1CCN(c2ccccc2)CC1)c1ccco1 5.3%
S=C(NCCc1ccccc1)N1CCN(C(=S)NCCc2ccccc2)CC1 1.96%
COc1ccc(N2CCN(C(=S)NCCc3ccccc3)CC2)cc1 5.11%
CC1CCN(CC(=O)Nc2ccccc2C(=O)NC2CC2)CC1 3.3%
O=C(CN1CCN(S(=O)(=O)c2ccccc2)CC1)Nc1ccccc1C(=O)NC1CC1 4.29%
O=C(CN1CCN(c2ccccc2)CC1)Nc1ccccc1C(=O)NCCc1ccccc1 15.8%
